About 2,000 (36%) of roughly 5,500 compounds were called active. About 18% were inconclusive and are not listed. Cut-off read from the data, not from the text of the source: active = normalized growth mostly below about 0.91 (no sharp cut-off); inconclusive = no clear call, values can overlap the other calls; inactive = mostly above about 0.92. Some of the results follow.
Test: chemical genetic growth profiling, strain panel (AID 1159580);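 note: tested at 20 µM; growth read once vehicle control cultures reached saturation at 30 °C; 1 = growth at the plate median or of vehicle wells; lower values mean less growth of the strain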
Conditions: growth OD
[1] = S. cerevisiae deletion strains, locus YAL013W, strain DEP1, stronger effect = lower value
[2] = S. cerevisiae deletion strains, locus YBR229C, strain ROT2, stronger effect = lower value
[3] = S. cerevisiae deletion strains, locus YDL101C, strain DUN1, stronger effect = lower value
[4] = S. cerevisiae deletion strains, locus YDR150W, strain NUM1, stronger effect = lower value
[5] = S. cerevisiae deletion strains, locus YEL061C, strain CIN8, stronger effect = lower value
[6] = S. cerevisiae deletion strains, locus YGR078C, strain PAC10, stronger effect = lower value
[7] = S. cerevisiae deletion strains, locus YHR030C, strain SLT2, stronger effect = lower value
[8] = S. cerevisiae deletion strains, locus YHR087W, strain rtc3, stronger effect = lower value
[9] = S. cerevisiae deletion strains, locus YJR043C, strain POL32, stronger effect = lower value
[10] = S. cerevisiae deletion strains, locus YJR075W, strain HOC1, stronger effect = lower value
[11] = S. cerevisiae deletion strains, locus YKL190W, strain CNB1, stronger effect = lower value
[12] = S. cerevisiae deletion strains, locus YLR039C, strain RIC1, stronger effect = lower value
[13] = S. cerevisiae deletion strains, locus YLR058C, strain SHM2 (second series), stronger effect = lower value
[14] = S. cerevisiae deletion strains, locus YLR085C, strain ARP6, stronger effect = lower value
[15] = S. cerevisiae deletion strains, locus YLR262C, strain YPT6, stronger effect = lower value
[16] = S. cerevisiae deletion strains, locus YML094W, strain GIM5, stronger effect = lower value
[17] = S. cerevisiae deletion strains, locus YMR219W, strain ESC1, stronger effect = lower value
[18] = S. cerevisiae deletion strains, locus YMR263W, strain SAP30, stronger effect = lower value
[19] = S. cerevisiae deletion strains, locus YNL153C, strain GIM3, stronger effect = lower value
[20] = S. cerevisiae deletion strains, locus YNL298W, strain CLA4 (second series), stronger effect = lower value
[21] = S. cerevisiae deletion strains, locus YNL322C, strain KRE1, stronger effect = lower value
[22] = S. cerevisiae deletion strains, locus YNR030W, strain Alg12, stronger effect = lower value
[23] = S. cerevisiae deletion strains, locus YPL055C, strain LGE1, stronger effect = lower value
[24] = S. cerevisiae deletion strains, locus YPL241C, strain CIN2, stronger effect = lower value
[25] = S. cerevisiae deletion strains, locus YPR135W, strain CTF4, stronger effect = lower value

Measured: normalized growth

NC(N)=NC(N)=Nc1ccc2c(c1)OCCO2
inactive: [1] 0.987 | [2] 1.01 | [3] 1.01 | [4] 0.918 | [5] 0.995 | [6] 0.99 | [7] 0.983 | [8] 1.01 | [9] 0.989 | [10] 0.993 | [11] 0.994 | [12] 1 | [13] 0.994 | [14] 0.963 | [15] 0.998 | [16] 1.06 | [17] 0.996 | [18] 0.943 | [19] 1.01 | [20] 0.993 | [21] 1 | [22] 0.995 | S. cerevisiae deletion strains, locus YOL006C, strain TOP1, stronger effect = lower value 1.03 | [23] 0.993 | [24] 0.927 | [25] 1.01 | S. cerevisiae strains, strain wild type, stronger effect = lower value 0.995

NNC(=S)Nc1ccc2c(c1)OCCO2
active: [22] 0.806
inactive: [1] 1.01 | [2] 1.01 | [3] 1.01 | S. cerevisiae deletion strains, locus YDL134C, strain PPH21, stronger effect = lower value 1.01 | [4] 0.956 | [5] 0.983 | [6] 0.991 | S. cerevisiae deletion strains, locus YGR229C, strain SMI1, stronger effect = lower value 0.986 | [7] 1.02 | [8] 1.05 | [9] 1 | [10] 1.05 | [11] 0.99 | [12] 0.983 | [13] 1.01 | [14] 0.939 | [15] 1.01 | [16] 0.944 | [17] 1.02 | [18] 0.996 | S. cerevisiae deletion strains, locus YMR307W, strain GAS1, stronger effect = lower value 0.954 | S. cerevisiae deletion strains, locus YNL128W, strain TEP1, stronger effect = lower value 0.976 | [19] 0.994 | [20] 0.992 | [21] 1.02 | [23] 0.967 | [24] 1.1 | [25] 0.823

CC(C)C[C@@H](CN)CC(=O)O
inactive: S. cerevisiae deletion strains, locus YAL021C, strain ccr4, stronger effect = lower value 1.04 | S. cerevisiae deletion strains, locus YAL026C, strain drs2, stronger effect = lower value 1.03 | S. cerevisiae deletion strains, locus YAL030W, strain snc1, stronger effect = lower value 1.02 | S. cerevisiae deletion strains, locus YBL061C, strain skt5, stronger effect = lower value 1.01 | S. cerevisiae deletion strains, locus YBR009C, strain hhf1, stronger effect = lower value 1 | S. cerevisiae deletion strains, locus YBR023C, strain chs3, stronger effect = lower value 1.02 | S. cerevisiae deletion strains, locus YBR171W, strain sec66, stronger effect = lower value 1.02 | S. cerevisiae deletion strains, locus YBR231C, strain swc5, stronger effect = lower value 0.994 | S. cerevisiae deletion strains, locus YBR279W, strain paf1, stronger effect = lower value 1.02 | S. cerevisiae deletion strains, locus YCL011C, strain gbp2, stronger effect = lower value 1.03 | S. cerevisiae deletion strains, locus YCL016C, strain dcc1, stronger effect = lower value 1.04 | S. cerevisiae deletion strains, locus YCL061C, strain MRC1, stronger effect = lower value 1.02 | S. cerevisiae deletion strains, locus YCL069W, strain vba3, stronger effect = lower value 1.04 | S. cerevisiae deletion strains, locus YCR088W, strain abp1, stronger effect = lower value 1.02 | S. cerevisiae deletion strains, locus YDL005C, strain med2, stronger effect = lower value 1.02 | S. cerevisiae deletion strains, locus YDL040C, strain nat1, stronger effect = lower value 1.01 | S. cerevisiae deletion strains, locus YDR001C, strain nth1, stronger effect = lower value 1.01 | S. cerevisiae deletion strains, locus YDR069C, strain doa4, stronger effect = lower value 1.01 | S. cerevisiae deletion strains, locus YDR137W, strain rgp1, stronger effect = lower value 1.06 | S. cerevisiae deletion strains, locus YDR159W, strain sac3, stronger effect = lower value 0.965 | S. cerevisiae deletion strains, locus YDR195W, strain ref2 0.977 | S. cerevisiae deletion strains, locus YDR297W, strain sur2, stronger effect = lower value 1.01 | S. cerevisiae deletion strains, locus YDR334W, strain swr1, stronger effect = lower value 1.02 | S. cerevisiae deletion strains, locus YDR335W, strain msn5, stronger effect = lower value 1.04 | S. cerevisiae deletion strains, locus YDR392W, strain spt3, stronger effect = lower value 0.954 | S. cerevisiae deletion strains, locus YEL003W, strain gim4, stronger effect = lower value 1.01 | S. cerevisiae deletion strains, locus YEL037C, strain rad23, stronger effect = lower value 1.01 | S. cerevisiae deletion strains, locus YEL061C, strain CIN8 (second series), stronger effect = lower value 1.01 | S. cerevisiae deletion strains, locus YER015W, strain faa2, stronger effect = lower value 1 | S. cerevisiae deletion strains, locus YER016W, strain bim1, stronger effect = lower value 1.04 | S. cerevisiae deletion strains, locus YER111C, strain swi4, stronger effect = lower value 1.02 | S. cerevisiae deletion strains, locus YER155C, strain BEM2 (second series), stronger effect = lower value 1 | S. cerevisiae deletion strains, locus YFR010W, strain ubp6, stronger effect = lower value 1.01 | S. cerevisiae deletion strains, locus YGL167C, strain pmr1, stronger effect = lower value 1.02 | S. cerevisiae deletion strains, locus YGL173C, strain kem1, stronger effect = lower value 1.01 | S. cerevisiae deletion strains, locus YGL227W, strain vid30, stronger effect = lower value 1.01 | S. cerevisiae deletion strains, locus YGL240W, strain doc1, stronger effect = lower value 1 | S. cerevisiae deletion strains, locus YGL253W, strain hxk2, stronger effect = lower value 1.02 | S. cerevisiae deletion strains, locus YHR013C, strain ard1, stronger effect = lower value 1.05 | S. cerevisiae deletion strains, locus YHR027C, strain rpn1, stronger effect = lower value 1.01 | [7] 1.09 | S. cerevisiae deletion strains, locus YHR079C, strain IRE1, stronger effect = lower value 0.981 | S. cerevisiae deletion strains, locus YHR142W, strain chs7, stronger effect = lower value 1.03 | S. cerevisiae deletion strains, locus YJL092W, strain hpr5, stronger effect = lower value 1.01 | S. cerevisiae deletion strains, locus YJL095W, strain BCK1 (second series), stronger effect = lower value 1.02 | S. cerevisiae deletion strains, locus YJL095W, strain BCK1, stronger effect = lower value 0.989 | S. cerevisiae deletion strains, locus YJL115W, strain asf1, stronger effect = lower value 1.03 | S. cerevisiae deletion strains, locus YJL129C, strain trk1, stronger effect = lower value 1.03 | S. cerevisiae deletion strains, locus YJL154C, strain vps35, stronger effect = lower value 1.02 | S. cerevisiae deletion strains, locus YJL164C, strain tpk1, stronger effect = lower value 1 | S. cerevisiae deletion strains, locus YJL166W, strain qcr8, stronger effect = lower value 1.01 | S. cerevisiae deletion strains, locus YJL187C, strain SWE1, stronger effect = lower value 1.01 | S. cerevisiae deletion strains, locus YJR066W, strain TOR1, stronger effect = lower value 0.959 | S. cerevisiae deletion strains, locus YKL160W, strain elf1, stronger effect = lower value 1.04 | S. cerevisiae deletion strains, locus YKR026C, strain gcn3, stronger effect = lower value 1.01 | S. cerevisiae deletion strains, locus YKR091W, strain srl3, stronger effect = lower value 1.01 | S. cerevisiae deletion strains, locus YLL001W, strain dnm1, stronger effect = lower value 0.995 | S. cerevisiae deletion strains, locus YLL026W, stronger effect = lower value 1.01 | S. cerevisiae deletion strains, locus YLL041C, strain sdh2, stronger effect = lower value 1.03 | S. cerevisiae deletion strains, locus YLR027C, strain aat2, stronger effect = lower value 1.02 | S. cerevisiae deletion strains, locus YLR113W, strain HOG1, stronger effect = lower value 0.992 | S. cerevisiae deletion strains, locus YLR221C, strain rsa3, stronger effect = lower value 0.998 | S. cerevisiae deletion strains, locus YLR258W, strain gsy2, stronger effect = lower value 1.04 | S. cerevisiae deletion strains, locus YLR262C, strain YPT6 (second series), stronger effect = lower value 1.02 | S. cerevisiae deletion strains, locus YLR320W, strain mms22, stronger effect = lower value 0.981 | S. cerevisiae deletion strains, locus YLR342W, strain FKS1, stronger effect = lower value 1.04 | S. cerevisiae deletion strains, locus YLR357W, strain rsc2, stronger effect = lower value 0.987 | S. cerevisiae deletion strains, locus YLR370C, strain arc18, stronger effect = lower value 1.03 | S. cerevisiae deletion strains, locus YLR384C, strain iki3, stronger effect = lower value 1.02 | S. cerevisiae deletion strains, locus YML120C, strain ndi1, stronger effect = lower value 1.01 | S. cerevisiae deletion strains, locus YMR058W, strain fet3, stronger effect = lower value 1.02 | S. cerevisiae deletion strains, locus YMR125W, strain sto1, stronger effect = lower value 1.02 | S. cerevisiae deletion strains, locus YMR129W, stronger effect = lower value 1.02 | S. cerevisiae deletion strains, locus YMR205C, strain PFK2, stronger effect = lower value 0.993 | S. cerevisiae deletion strains, locus YMR231W, strain pep5, stronger effect = lower value 1.01 | S. cerevisiae deletion strains, locus YNL071W, strain lat1, stronger effect = lower value 1.02 | S. cerevisiae deletion strains, locus YNL183C, strain NPR1, stronger effect = lower value 0.923 | S. cerevisiae deletion strains, locus YNL209W, strain ssb2, stronger effect = lower value 1.01 | S. cerevisiae deletion strains, locus YNL248C, strain rpa49, stronger effect = lower value 1.01 | S. cerevisiae deletion strains, locus YNL322C, strain KRE1 (second series), stronger effect = lower value 1.02 | S. cerevisiae deletion strains, locus YNR049C, strain mso1, stronger effect = lower value 1.01 | S. cerevisiae deletion strains, locus YOR001W, strain rrp6, stronger effect = lower value 1.01 | S. cerevisiae deletion strains, locus YOR070C, strain gyp1, stronger effect = lower value 1.02 | S. cerevisiae deletion strains, locus YOR080W, strain dia2, stronger effect = lower value 1.03 | S. cerevisiae deletion strains, locus YOR083W, strain WHI5, stronger effect = lower value 0.974 | S. cerevisiae deletion strains, locus YOR106W, strain vam3, stronger effect = lower value 1.03 | S. cerevisiae deletion strains, locus YOR231W, strain MKK1, stronger effect = lower value 0.982 | S. cerevisiae deletion strains, locus YOR265W, strain rbl2, stronger effect = lower value 0.999 | S. cerevisiae deletion strains, locus YOR270C, strain vph1, stronger effect = lower value 1.12 | S. cerevisiae deletion strains, locus YOR290C, strain snf2, stronger effect = lower value 1.06 | S. cerevisiae deletion strains, locus YPL051W, strain arl3, stronger effect = lower value 1.04 | S. cerevisiae deletion strains, locus YPL078C, strain atp4, stronger effect = lower value 1.04 | S. cerevisiae deletion strains, locus YPL106C, strain sse1, stronger effect = lower value 1.02 | S. cerevisiae deletion strains, locus YPL240C, strain hsp82, stronger effect = lower value 1.02 | S. cerevisiae deletion strains, locus YPL256C, strain CLN2, stronger effect = lower value 0.984

— PubChem BioAssay AID1159580 (chemical genetic matrix, 2015)
